Marburg entry inh: qHTS for inhibitors of binding or entry into cells for Marburg Virus; Marburg virus pseudotyped entry inhibition, cell reporter; Potency, µM (series often up to 37.8 µM), for inactives: at the highest dose activity change, negative = inhibition, hits mostly inhibitors; actives 1.8% (n = 300,000); AID 540276, 2011; calls by dose curve; tested in HEK293 cells; note: potency is the fitted concentration of half-maximal effect; % is set by controls: 0 for no effect and ±100 for the full control effect
LASV entry inh: qHTS for Inhibitors of binding or entry into cells for Lassa Virus. Lassa virus pseudotype entry inhibition, cell reporter. Potency, µM (series often up to 37.9 µM), inactives show at the top dose activity change, negative = inhibition, hits mostly inhibitors. actives 1.2% (n = 300,000); calls by dose curve; tested in HEK293 cells; note: potency is the fitted concentration of half-maximal effect; % is set by controls: 0 for no effect and ±100 for the full control effect; nearly all actives have a fitted effect of over 50% in size
Pf growth 96h: Primary qHTS for delayed death inhibitors of the malarial parasite plastid, 96 hour incubation | P. falciparum luciferase reporter growth, 96 h | Potency, µM (top dose mostly 28.7 µM), without a hit: top-dose activity change, negative = inhibition, actives largely listed as inhibitors | actives 6.9% (n = 320,000) | AID 504834, 2011; note: potency is the fitted concentration of half-maximal effect; % is set by controls: 0 for no effect and ±100 for the full control effect
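Readout is luminescence from an integrated firefly luciferase in P. falciparum. Red cells, 2% hematocrit and 0.05% parasitemia final, were cultured with compound through two parasite generations (96 hours) at 37 C, 5% CO2.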
CHX counter: Cycloheximide Counterscreen for Small Molecule Inhibitors of Shiga Toxin | cell reporter, cycloheximide protein synthesis inhibition counterscreen | max response, % | actives 12% (n = 300,000) | AID 2314, 2010; in the data active = max response mostly above about 13%, no sharp cut-off; inactive = mostly below about 14%; note: read at 38.3 µM for the half of the compounds with a filed dose; 0% is about no effect
Pf growth 48h: Primary qHTS for delayed death inhibitors of the malarial parasite plastid, 48 hour incubation; P. falciparum luciferase growth in erythrocytes, 48 h; Potency, µM (titrated, usually from 28.7 µM), for the others: top-dose activity change, negative = inhibition, hits mostly inhibitors; actives 5.9% (n = 310,000); AID 504832, 2011; note: potency is the fitted concentration of half-maximal effect; % is set by controls: 0 for no effect and ±100 for the full control effect
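A one-generation exposure of luciferase-tagged malaria parasites in RPMI 1640/Albumax erythrocyte culture, 37 C and 5% CO2. Inhibition is inferred from decreased luminescence after adding detection reagent.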
Shiga toxin inh: A qHTS for Small Molecule Inhibitors of Shiga Toxin | inhibition, % at 38.7 µM | Vero cells, Shiga toxin protein synthesis inhibition reporter | actives 9.2% (n = 290,000); in the data active = inhibition mostly above about 28%, no sharp cut-off; inactive = mostly below about 43%; note: 0% is about no effect
The depositor's hits bear a star; u = inconclusive; x = no result given; [ ] = another dose, or the depositor's remark. Most compounds without a hit are left out; they make up all but 19% or so of the library. Unless noted, calls come from the whole dose curve; as a rule, active = well fitted inhibition curve with a large enough effect; inconclusive = small, poorly fitted or top-dose-only effect, or another doubt; inactive = no such curve, though single readings can be large or run the other way.

SMILES | Marburg entry inh | LASV entry inh | Pf growth 96h | CHX counter | Pf growth 48h | Shiga toxin inh
CC1=C(C(=O)OC2CCCCC2)C(c2ccc(F)cc2)NC(=O)N1 (configuration not stated) | u | -14%[46.1 µM] | 9.3µM* | -4 | 4% | -4
CCCCNC(=O)Cn1c(-c2ccc(OC)cc2)noc1=O | 7% | 2% | x | -4 | x | -14
CN(CC(=O)Nc1ccc(F)cc1)C(=O)COC(=O)c1cc([N+](=O)[O-])ccc1N1CCOCC1 | -29%[46.1 µM] | 1% | 13% | x | -8% | x
Cc1ccc(OCC(=O)Nc2sc3c(c2C#N)CCC3)cc1C | u | -10% | u | -2 | 3% | 16
COCCN1C(=O)C(O)=C(C(C)=O)C1c1ccc(F)cc1 (configuration not stated) | -3% | 1% | x | 4 | -3% | 4
O=C(c1ccc(Cl)c(Cl)c1)N1CCC(=O)N(C(COCc2cccc(C(F)(F)F)c2)Cc2ccccc2)CC1 (configuration not stated) | u | u | 13µM* | 4 | u | 7
CCCCN(C)CCNC(=O)Cn1ncc2c([nH]c3ccccc32)c1=O | x | 15%[46.1 µM] | x | x | x | x
CCCCCCN(C(=O)CCCCCN1C(=O)NC(c2ccccc2)C(C(=O)OCc2ccccc2)=C1C)C(C(=O)NCCCC)c1ccc(OCC(=O)OC)c(C(=O)OC)c1 (configuration not stated) | x | x | 3.3µM* | -3 | 2.1µM* | -8
COc1cccc(CN2CCC(n3nccc3NC(=O)CCOc3ccccc3)CC2)c1 | x | x | 3.3µM* | -2 | u | -8
CCCCCNC(=O)C(=O)NCC(c1ccc2c(c1)OCO2)N1CCOCC1 (configuration not stated) | x | -6%[46.1 µM] | x | x | x | x
Cc1ccc(C)c(C2(O)CC(C)N(C)CC2C)c1 (configuration not stated) | u | 16% | 6.6µM* | -2 | -2% | -8
O=C(Nc1c(Cl)cccc1Cl)c1cc(-c2cccc(O)c2)on1 | u | -27%[46.1 µM] | x | x | x | x
O=C(COc1coc(CN2CCN(c3ccccc3)CC2)cc1=O)Nc1ccccc1 | 1% | -16% | u | x | u | x
COc1ccc2c(c1)C(=O)N1[C@H]3c4cc(C)ccc4OC[C@@H]3[C@H](c3ccccc3)[C@]1(C)C(=O)N2 | x | x | u | x | 9.3µM* | x
CN(CC(=O)NCCc1ccc(Cl)cc1)S(=O)(=O)c1ccc2c(c1)c(=O)n(C)c(=O)n2C | x | x | 13µM* | -6 | x | -3
Cc1ccc(-c2ccc(C(=O)O)[nH]2)cc1 | 1% | -1% | 6.6µM* | 20 | 30% | 38
CCN(c1ccccc1)S(=O)(=O)c1ccc(NC(=O)c2ccco2)cc1 | u | u | 41% | -2 | 10µM* | 3
Cc1cccnc1NC(=O)c1ccc(OCC2CCCO2)cc1 (configuration not stated) | x | x | 61% | x | 29% | x
COc1ccc(NC(C)=O)cc1S(=O)(=O)Nc1ccc(OCc2ccccc2)cc1 | u | u | 15% | 15 | -7% | 5
COc1ccc(C2CC(c3cccs3)=NN2S(C)(=O)=O)cc1 (configuration not stated) | 9% | 15% | 49% | 32* | 68% | 121*
COCCNCC(=O)N1CCCCCC1 | 0% | 23% | 12µM* | 3 | -2% | 30
COc1ccc(N(C(=O)c2cccnc2)S(=O)(=O)c2ccc(Cl)cc2)cc1 | x | x | 5.2µM* | 3 | 2% | 0
O=C1CC(C(=O)Nc2ccc(Br)cc2)C2(CCCC2)O1 (configuration not stated) | 2% | x | -10% | -4 | -11% | -4
CN(C)c1ccc(-c2nnn(Cc3ccccc3Br)n2)cc1 | 1% | 0% | u | 17* | u | 27
CCCn1c(CCC(=O)O)ccc1-c1ccc(F)cc1 | -3% | 3% | 9.3µM* | -2 | 12% | -9
COC(=O)C1CCN(C(=O)COC(=O)c2ccc(OC)c(S(=O)(=O)N3CCCc4ccccc43)c2)CC1 | x | x | -5% | 32* | 1% | 55*
Cc1cc(=O)oc2cc(OCC(=O)Nc3nccs3)ccc12 | x | x | 384% | 35* | 108% | 74*
COC(=O)c1ccccc1-c1ccc(/C=N/Nc2nc(N3CCCC3)nc(N3CCCC3)n2)o1 | u | u | u | 0 | u | -8
CC(=O)Nc1ccc2c(c1)CCCC2=O | x | x | 34% | 16* | 52% | 35
CC(=O)c1ccc(NS(=O)(=O)c2c(C)cc(C)cc2C)cc1 | u | u | 31% | 38* | 3% | 73*

From PubChem BioAssay
